# In paper PMC7862700, “An all-to-all approach to the identification of sequence-specific readers for epigenetic DNA modifications on cytosine”:
# Legend:
# Experiment in all cases: DAPPL (digital affinity profiling via proximity ligation, sequencing); 10 mM Tris-HCl pH 7.5, 50 mM NaCl, 1 mM DTT, 4% glycerol, room temperature, 30 min; GST-TFs on glutathione beads, 16-mer random dsDNA library, 0.1% formaldehyde crosslink after washing; high values mean tight binding
# Conditions in all cases: protein: recombinant; tags: N-terminal GST; dsDNA, one strand shown
# FLI1 = molecular target: T1, FLI1 (Homo sapiens, UniProt Q01543 1-452)
# T1 sequence: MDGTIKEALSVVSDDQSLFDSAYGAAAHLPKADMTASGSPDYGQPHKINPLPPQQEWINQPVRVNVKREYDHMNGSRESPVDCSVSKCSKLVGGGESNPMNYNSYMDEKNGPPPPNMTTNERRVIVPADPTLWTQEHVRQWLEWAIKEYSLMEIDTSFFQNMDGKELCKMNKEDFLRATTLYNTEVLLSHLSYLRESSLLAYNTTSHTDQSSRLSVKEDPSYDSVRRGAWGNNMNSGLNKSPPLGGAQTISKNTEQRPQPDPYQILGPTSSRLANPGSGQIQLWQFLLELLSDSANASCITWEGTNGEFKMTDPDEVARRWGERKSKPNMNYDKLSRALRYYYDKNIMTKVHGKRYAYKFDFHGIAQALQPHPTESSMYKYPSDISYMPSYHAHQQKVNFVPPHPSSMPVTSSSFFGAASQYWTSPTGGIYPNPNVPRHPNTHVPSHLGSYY
# In short: (§1)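 Binding signal is defined as a hexamer's read frequency for one factor over its frequency for the tag-only sample. To obtain reads, GST-fused human transcription factors were expressed in yeast, captured on glutathione beads, barcoded with DNA and pooled with that sample. Pools met 200 nmole of a 16-mer random double-stranded DNA library in Tris/NaCl/DTT/glycerol buffer for 30 min at room temperature before washing, 0.1% formaldehyde crosslinking, proximity ligation (BsaI/T4 ligase, 1 h, 37 °C), PCR and Illumina NextSeq500 sequencing.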
# ELK1 = molecular target: T2, ELK1 (Homo sapiens, UniProt P19419 1-428)
# T2 sequence: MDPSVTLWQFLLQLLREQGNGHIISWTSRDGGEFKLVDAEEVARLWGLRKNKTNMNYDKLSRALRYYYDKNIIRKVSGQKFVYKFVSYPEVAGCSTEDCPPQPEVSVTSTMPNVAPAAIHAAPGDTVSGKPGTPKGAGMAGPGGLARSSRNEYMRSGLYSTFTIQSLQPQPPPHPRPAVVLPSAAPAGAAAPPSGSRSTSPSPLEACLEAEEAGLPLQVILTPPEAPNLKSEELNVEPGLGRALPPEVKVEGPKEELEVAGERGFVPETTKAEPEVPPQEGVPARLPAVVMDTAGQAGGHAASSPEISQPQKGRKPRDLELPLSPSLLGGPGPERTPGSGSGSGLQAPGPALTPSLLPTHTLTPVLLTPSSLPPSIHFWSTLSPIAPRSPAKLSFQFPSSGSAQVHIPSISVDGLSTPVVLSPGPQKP
# In short: as §1
# GABPA = molecular target: T3, GABPA (Homo sapiens, UniProt Q06546 1-454)
# T3 sequence: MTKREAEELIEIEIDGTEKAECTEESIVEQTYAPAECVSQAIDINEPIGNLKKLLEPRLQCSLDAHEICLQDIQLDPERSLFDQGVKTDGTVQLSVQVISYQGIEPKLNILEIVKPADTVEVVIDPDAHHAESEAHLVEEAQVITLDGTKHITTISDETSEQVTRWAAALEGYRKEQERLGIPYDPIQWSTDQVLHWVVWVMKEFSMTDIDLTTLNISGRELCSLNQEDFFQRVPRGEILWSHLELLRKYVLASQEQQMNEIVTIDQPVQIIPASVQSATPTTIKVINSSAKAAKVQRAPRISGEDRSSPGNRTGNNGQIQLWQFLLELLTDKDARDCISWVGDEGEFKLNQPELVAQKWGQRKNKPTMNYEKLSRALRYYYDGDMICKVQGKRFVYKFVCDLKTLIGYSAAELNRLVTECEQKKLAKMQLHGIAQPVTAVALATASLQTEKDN
# In short: as §1
# ERG = molecular target: T4, ERG (Homo sapiens, UniProt P11308 1-479)
# T4 sequence: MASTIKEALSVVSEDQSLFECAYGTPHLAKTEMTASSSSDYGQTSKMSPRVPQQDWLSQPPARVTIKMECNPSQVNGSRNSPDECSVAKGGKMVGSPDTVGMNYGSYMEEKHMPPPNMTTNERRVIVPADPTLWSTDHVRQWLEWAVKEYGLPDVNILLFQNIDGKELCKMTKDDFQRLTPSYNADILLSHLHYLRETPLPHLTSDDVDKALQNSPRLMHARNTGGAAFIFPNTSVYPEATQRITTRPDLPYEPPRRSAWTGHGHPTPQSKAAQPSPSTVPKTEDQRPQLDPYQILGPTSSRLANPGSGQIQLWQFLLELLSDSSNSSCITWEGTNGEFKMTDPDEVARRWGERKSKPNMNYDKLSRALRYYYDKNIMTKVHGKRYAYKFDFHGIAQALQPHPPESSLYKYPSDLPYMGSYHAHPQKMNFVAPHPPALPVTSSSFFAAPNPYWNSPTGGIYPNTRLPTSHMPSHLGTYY
# In short: as §1
# ELF1 = ELF1 (Homo sapiens, UniProt P32519 1-619)
# Sequence of ELF1 (P32519 whole entry): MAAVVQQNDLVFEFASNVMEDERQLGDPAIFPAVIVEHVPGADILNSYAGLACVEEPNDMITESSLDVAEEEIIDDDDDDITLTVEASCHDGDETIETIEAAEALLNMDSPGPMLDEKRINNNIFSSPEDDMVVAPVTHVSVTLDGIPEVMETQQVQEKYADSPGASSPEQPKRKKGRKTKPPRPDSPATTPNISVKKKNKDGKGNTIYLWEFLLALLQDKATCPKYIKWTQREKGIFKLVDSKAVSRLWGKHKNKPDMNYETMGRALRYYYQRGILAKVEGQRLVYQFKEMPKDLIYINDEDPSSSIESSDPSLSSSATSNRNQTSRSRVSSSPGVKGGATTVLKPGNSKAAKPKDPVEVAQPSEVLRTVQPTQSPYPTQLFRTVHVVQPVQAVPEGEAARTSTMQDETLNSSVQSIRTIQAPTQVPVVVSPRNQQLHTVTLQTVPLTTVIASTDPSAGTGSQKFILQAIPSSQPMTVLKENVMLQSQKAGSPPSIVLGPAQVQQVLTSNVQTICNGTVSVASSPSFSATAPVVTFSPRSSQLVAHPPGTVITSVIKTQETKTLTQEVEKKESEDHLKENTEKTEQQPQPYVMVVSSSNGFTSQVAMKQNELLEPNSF
# In short: as §1
# EHF = molecular target: T5, EHF (Homo sapiens, UniProt Q9NZC4 1-300)
# T5 sequence: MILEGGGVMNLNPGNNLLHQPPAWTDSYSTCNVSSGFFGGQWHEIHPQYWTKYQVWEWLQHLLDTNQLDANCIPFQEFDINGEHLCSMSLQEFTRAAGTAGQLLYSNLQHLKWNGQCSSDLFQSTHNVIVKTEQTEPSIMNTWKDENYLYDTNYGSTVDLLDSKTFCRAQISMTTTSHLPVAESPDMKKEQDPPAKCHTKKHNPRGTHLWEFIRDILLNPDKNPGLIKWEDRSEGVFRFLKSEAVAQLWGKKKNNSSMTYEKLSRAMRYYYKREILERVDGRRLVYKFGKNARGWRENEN
# In short: as §1
# SPI1 = SPI1 (Homo sapiens, UniProt P17947 1-270)
# In short: as §1
# SPIB = SPIB (Homo sapiens, UniProt Q01892 1-262)
# Sequence of SPIB (Q01892 whole entry): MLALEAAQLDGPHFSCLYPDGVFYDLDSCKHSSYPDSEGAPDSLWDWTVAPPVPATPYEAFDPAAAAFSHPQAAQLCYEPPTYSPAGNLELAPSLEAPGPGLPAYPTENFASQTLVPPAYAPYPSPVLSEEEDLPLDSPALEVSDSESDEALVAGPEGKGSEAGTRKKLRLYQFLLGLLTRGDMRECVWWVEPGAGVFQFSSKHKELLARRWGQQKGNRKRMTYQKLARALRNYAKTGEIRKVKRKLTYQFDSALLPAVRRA
# In short: as §1
# ELK3 = molecular target: T6, ELK3 (Homo sapiens, UniProt P41970 1-407)
# T6 sequence: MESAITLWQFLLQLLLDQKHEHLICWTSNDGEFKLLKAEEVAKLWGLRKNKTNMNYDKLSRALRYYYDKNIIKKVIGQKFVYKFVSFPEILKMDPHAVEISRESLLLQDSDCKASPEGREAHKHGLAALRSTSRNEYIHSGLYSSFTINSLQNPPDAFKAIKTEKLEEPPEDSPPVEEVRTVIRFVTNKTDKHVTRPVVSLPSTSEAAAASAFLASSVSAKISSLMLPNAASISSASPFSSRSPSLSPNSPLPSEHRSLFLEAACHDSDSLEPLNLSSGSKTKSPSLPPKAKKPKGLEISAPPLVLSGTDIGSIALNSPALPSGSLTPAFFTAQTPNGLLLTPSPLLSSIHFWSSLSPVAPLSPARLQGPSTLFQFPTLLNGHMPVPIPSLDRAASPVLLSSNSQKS
# In short: as §1
# FEV = molecular target: T7, FEV (Homo sapiens, UniProt Q99581 1-238)
# T7 sequence: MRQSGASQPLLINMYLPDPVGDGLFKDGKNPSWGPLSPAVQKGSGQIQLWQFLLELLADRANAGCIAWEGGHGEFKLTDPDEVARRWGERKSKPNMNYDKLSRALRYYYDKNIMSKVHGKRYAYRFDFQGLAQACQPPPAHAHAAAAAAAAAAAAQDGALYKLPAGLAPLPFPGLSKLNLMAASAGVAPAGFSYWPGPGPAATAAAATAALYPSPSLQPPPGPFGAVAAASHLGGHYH
# In short: as §1
# ETV5 = ETV5 (Homo sapiens, UniProt P41161 1-510)
# Sequence of ETV5 (P41161 whole entry): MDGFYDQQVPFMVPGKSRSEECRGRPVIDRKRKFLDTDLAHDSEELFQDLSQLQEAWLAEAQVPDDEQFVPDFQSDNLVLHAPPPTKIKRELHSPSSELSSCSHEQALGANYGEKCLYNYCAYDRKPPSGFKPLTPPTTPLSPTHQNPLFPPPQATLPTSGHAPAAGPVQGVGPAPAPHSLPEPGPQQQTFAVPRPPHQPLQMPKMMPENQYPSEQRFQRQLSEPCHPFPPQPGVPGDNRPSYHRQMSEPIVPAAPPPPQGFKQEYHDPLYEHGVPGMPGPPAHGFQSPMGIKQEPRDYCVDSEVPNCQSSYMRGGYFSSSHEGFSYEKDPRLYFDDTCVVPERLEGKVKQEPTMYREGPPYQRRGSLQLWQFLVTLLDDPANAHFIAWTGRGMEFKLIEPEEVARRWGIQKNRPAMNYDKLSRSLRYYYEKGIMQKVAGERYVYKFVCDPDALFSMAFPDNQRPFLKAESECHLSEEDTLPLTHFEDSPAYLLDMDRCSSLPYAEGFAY
# In short: as §1
# ELF4 = ELF4 (Homo sapiens, UniProt Q99607 1-663)
# Sequence of ELF4 (Q99607 whole entry): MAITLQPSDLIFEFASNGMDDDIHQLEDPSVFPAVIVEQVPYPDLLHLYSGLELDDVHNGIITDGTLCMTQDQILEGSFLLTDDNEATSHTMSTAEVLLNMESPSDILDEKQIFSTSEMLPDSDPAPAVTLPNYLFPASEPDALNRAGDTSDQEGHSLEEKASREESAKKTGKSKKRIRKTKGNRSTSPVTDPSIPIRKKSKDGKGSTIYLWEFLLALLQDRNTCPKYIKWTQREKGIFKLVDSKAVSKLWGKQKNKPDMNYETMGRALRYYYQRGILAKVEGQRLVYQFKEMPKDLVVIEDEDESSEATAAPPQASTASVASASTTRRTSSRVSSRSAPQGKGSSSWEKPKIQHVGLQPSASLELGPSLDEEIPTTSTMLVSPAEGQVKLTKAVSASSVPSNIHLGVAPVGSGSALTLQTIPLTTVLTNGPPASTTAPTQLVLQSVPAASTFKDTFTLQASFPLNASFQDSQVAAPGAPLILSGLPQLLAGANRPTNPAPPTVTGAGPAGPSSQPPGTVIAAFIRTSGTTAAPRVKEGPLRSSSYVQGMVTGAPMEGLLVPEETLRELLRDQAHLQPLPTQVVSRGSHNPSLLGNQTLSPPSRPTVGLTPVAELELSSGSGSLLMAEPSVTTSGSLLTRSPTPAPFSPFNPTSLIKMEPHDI
# In short: as §1
# ETV1 = ETV1 (Homo sapiens, UniProt P50549 1-477)
# Sequence of ETV1 (P50549 whole entry): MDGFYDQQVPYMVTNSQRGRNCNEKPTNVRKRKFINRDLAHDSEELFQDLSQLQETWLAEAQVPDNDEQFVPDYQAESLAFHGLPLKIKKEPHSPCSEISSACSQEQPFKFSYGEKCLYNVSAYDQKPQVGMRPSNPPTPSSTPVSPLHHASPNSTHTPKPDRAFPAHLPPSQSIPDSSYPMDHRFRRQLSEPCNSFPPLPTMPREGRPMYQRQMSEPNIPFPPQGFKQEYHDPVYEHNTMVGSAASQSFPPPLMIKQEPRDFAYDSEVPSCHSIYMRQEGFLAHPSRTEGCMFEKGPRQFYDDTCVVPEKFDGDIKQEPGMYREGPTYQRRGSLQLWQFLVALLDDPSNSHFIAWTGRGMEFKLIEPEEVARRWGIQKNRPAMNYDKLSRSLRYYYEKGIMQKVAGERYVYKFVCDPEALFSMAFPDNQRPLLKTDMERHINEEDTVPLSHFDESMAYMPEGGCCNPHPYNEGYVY
# In short: as §1
# ERF = molecular target: T8, ERF (Homo sapiens, UniProt P50548 1-548)
# T8 sequence: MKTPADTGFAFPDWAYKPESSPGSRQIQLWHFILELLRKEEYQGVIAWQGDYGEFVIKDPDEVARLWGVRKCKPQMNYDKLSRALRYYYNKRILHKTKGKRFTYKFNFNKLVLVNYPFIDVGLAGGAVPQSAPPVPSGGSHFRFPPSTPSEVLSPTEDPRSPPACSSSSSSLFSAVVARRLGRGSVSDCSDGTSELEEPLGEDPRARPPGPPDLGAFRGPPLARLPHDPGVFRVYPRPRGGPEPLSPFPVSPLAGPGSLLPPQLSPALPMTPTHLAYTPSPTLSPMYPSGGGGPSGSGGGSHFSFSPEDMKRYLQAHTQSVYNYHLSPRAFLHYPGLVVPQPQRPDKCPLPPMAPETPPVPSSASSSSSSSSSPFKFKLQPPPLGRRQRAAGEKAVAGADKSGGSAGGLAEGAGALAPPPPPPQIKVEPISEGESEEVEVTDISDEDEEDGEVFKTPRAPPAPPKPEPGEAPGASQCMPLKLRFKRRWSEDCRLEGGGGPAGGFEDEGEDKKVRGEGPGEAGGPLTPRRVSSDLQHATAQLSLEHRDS
# In short: as §1
# ETS2 = molecular target: T9, ETS2 (Homo sapiens, UniProt P15036 1-469)
# T9 sequence: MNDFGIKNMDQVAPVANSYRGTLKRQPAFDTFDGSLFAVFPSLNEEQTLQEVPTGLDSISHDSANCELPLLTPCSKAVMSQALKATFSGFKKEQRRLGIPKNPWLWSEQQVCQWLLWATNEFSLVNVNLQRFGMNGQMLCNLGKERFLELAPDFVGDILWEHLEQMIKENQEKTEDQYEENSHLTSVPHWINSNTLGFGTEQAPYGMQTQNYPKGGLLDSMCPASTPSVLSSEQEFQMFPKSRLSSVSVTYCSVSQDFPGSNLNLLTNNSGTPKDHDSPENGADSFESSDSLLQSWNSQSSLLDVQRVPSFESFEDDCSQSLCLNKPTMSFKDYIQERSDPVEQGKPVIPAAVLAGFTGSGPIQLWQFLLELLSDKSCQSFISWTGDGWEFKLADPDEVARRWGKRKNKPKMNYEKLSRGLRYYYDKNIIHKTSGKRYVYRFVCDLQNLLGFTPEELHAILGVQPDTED
# In short: as §1
# SPDEF = molecular target: T10, SPDEF (Homo sapiens, UniProt O95238 1-335)
# T10 sequence: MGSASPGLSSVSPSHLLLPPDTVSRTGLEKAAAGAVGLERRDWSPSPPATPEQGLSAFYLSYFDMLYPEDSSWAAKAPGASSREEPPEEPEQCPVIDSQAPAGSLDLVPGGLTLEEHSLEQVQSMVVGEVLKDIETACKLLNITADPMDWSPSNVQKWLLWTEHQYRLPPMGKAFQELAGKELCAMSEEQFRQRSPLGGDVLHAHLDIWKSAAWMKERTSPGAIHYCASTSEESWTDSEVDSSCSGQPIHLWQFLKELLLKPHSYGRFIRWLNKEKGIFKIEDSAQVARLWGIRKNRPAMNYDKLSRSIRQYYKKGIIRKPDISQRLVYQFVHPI
# In short: as §1
# ETV6 = ETV6 (Homo sapiens, UniProt P41212 1-452)
# Sequence of ETV6 (P41212 whole entry): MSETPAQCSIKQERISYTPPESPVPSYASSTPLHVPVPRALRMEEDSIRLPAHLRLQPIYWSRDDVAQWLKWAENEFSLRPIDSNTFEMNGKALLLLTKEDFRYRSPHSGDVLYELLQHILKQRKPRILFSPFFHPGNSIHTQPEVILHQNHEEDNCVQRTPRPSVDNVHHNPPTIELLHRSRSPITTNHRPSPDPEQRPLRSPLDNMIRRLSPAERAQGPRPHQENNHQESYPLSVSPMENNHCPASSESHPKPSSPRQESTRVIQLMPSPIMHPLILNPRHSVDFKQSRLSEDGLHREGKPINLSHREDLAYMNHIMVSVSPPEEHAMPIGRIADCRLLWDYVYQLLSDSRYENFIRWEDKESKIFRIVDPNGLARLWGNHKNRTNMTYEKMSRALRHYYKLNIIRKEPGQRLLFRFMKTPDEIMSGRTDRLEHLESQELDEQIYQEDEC
# In short: as §1
sequence,measurement,setting,value
CATACA,binding signal,FLI1,"1.11 fold enrichment (6-mer frequency, TF over GST control)"
same,binding signal,ELK1,"1.04 fold enrichment (6-mer frequency, TF over GST control)"
same,binding signal,GABPA,"1.08 fold enrichment (6-mer frequency, TF over GST control)"
same,binding signal,ERG,"1.07 fold enrichment (6-mer frequency, TF over GST control)"
same,binding signal,ELF1,"1.06 fold enrichment (6-mer frequency, TF over GST control)"
same,binding signal,EHF,"1.03 fold enrichment (6-mer frequency, TF over GST control)"
same,binding signal,SPI1,"1.05 fold enrichment (6-mer frequency, TF over GST control)"
same,binding signal,SPIB,"1.08 fold enrichment (6-mer frequency, TF over GST control)"
same,binding signal,ELK3,"1.22 fold enrichment (6-mer frequency, TF over GST control)"
same,binding signal,FEV,"1.07 fold enrichment (6-mer frequency, TF over GST control)"
same,binding signal,ETV5,"1.05 fold enrichment (6-mer frequency, TF over GST control)"
same,binding signal,ELF4,"1.15 fold enrichment (6-mer frequency, TF over GST control)"
same,binding signal,ETV1,"1.02 fold enrichment (6-mer frequency, TF over GST control)"
same,binding signal,ERF,"1.15 fold enrichment (6-mer frequency, TF over GST control)"
same,binding signal,ETS2,"1.06 fold enrichment (6-mer frequency, TF over GST control)"
same,binding signal,SPDEF,"1.05 fold enrichment (6-mer frequency, TF over GST control)"
same,binding signal,ETV6,"1.01 fold enrichment (6-mer frequency, TF over GST control)"
